The list is not random: actives were taken first. Their share in the collection is about 19%.
TDP1 cell CPT = growth inhibition of DT40 Tdp1-/-;hTDP1 cells with camptothecin (screen for TDP1 inhibitors); chicken DT40 Tdp1-/-;hTDP1 cells + 20 nM CPT, ATP luminescence, 48 h; Potency, µM (doses to about 46.2 µM), without a hit: top-dose activity change, negative = growth inhibition, hits mostly inhibitors; actives 12% (n = 420,000); further: potency means the concentration at half of the fitted maximal effect; nearly all actives have a fitted effect of over 55% in size
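Chicken DT40 Tdp1-/- cells stably complemented with human TDP1 were seeded at 400 cells/well in medium containing 20 nM camptothecin, exposed to pin-transferred compounds, and grown at 37 °C for at least 48 hr. Viability was read as ATP luminescence.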
Giardia kill = Giardia lamblia killing | activity change, % at 7.66 µM, hits read low | actives 0.15% (n = 340,000) | Giardia lamblia trophozoite viability | AID 540267; in the data active means activity change below about -80%; inconclusive means between about -30% and that limit;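 further: parasites exposed to compound for two days anaerobically before the ATP read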
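Media and compound were dispensed first, then trophozoites at 100 cells/well; plates sat 48 hrs at 37 deg C without oxygen before ATP luminescence reagent was added and read after 15-30 min at room temperature.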
IL-1B inflam inh = inhibitors of inflammasome signaling (IL-1 beta secretion); THP-1 LPS/ATP IL-1B secretion, AlphaLISA, 16 h; stronger effect = lower value; activity change, % at 57.5 µM; actives 4.7% (n = 360,000); AID 743279; in the data active means activity change below about -50%; inconclusive means mostly about -30% to -49%
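THP-1 cells pretreated 1 hr with compounds (up to 57.5 uM final), then stimulated with LPS (250 ng/mL final) plus ATP (1.25 mM final); secreted IL-1B measured by AlphaLISA after 16 hr, decreased signal indicating inhibition.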
TDP1 block = blocks human tyrosyl-DNA phosphodiesterase 1. Potency, µM (top dose mostly 130 µM), inactives show top-dose activity change, negative = inhibition, most hits filed as inhibitors. actives 0.28% (n = 350,000). Q9NUW8. AID 485290. recombinant TDP1, AlphaScreen DNA substrate cleavage; further: potency means the concentration at half of the fitted maximal effect; nearly all actives have a fitted effect of over 40% in size
Target sequence (Q9NUW8 whole entry, looked up): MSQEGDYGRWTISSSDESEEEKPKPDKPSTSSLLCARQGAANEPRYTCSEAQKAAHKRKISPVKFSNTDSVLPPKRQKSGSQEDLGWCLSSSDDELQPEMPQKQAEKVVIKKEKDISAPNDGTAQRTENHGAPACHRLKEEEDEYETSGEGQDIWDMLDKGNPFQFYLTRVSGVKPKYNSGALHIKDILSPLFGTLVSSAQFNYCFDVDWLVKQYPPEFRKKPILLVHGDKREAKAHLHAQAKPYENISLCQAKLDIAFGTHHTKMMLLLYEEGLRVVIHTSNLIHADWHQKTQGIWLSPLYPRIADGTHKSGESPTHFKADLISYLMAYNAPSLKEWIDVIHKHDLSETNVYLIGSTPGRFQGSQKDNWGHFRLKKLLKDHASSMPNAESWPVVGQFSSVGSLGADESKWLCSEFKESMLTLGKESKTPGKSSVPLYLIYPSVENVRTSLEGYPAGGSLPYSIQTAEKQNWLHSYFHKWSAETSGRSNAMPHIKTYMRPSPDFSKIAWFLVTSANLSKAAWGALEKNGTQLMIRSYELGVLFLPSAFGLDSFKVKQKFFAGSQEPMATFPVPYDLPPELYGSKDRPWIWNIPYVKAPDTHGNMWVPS
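Signal: AlphaScreen proximity between streptavidin donor and anti-FITC acceptor beads on intact substrate. Reaction: Tdp1 1 nM, substrate 15 nM final, 5 min RT after 15 min compound preincubation.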
TDP1 cell noCPT = qHTS for Inhibitors of human tyrosyl-DNA phosphodiesterase 1 (TDP1): qHTS in cells in absence of CPT. DT40 Tdp1-/- hTDP1 cells, no CPT, ATP luminescence, 48 h. Potency, µM (series often up to 46.2 µM), for inactives: at the top dose activity change, negative = growth inhibition, hits mostly inhibitors. actives 15% (n = 420,000); further: potency means the concentration at half of the fitted maximal effect; nearly all actives have a fitted effect of over 55% in size
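Seeded 400 DT40-hTDP1 cells/well (vehicle DMSO, no 20 nM CPT); pinned compounds; ≥48 hr at 37 °C; CellTiter-Glo luminescence as viability measure.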
ELG1 repair inh = ELG1-dependent DNA repair inhibition. AID 504467. actives 2.3% (n = 330,000). Potency, µM (titrated, usually from 46.1 µM), for the others: at the top dose activity change, negative = inhibition, usual class: inhibitors. HEK293T ELG1-luciferase reporter, luminescence, 16 h; DNA damage induced by 5-fluorouridine; further: potency means the concentration at half of the fitted maximal effect; nearly all actives have a fitted effect of over 55% in size
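Overnight (16 hr) co-exposure of 2,000 cells/well to 5-fluorouridine and compound at 37 °C preceded detection. Luciferase was quantified via ONE-Glo luminescence; loss of signal denotes inhibition.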
Active calls of the source: *; ? = inconclusive; . = no result given; ! = not confirmed by another sample; [ ] = dose if it differs, or a comment. Unless noted, the call rests on the fitted dose curve; in most records, active means well fitted curve in the direction sought with a large enough effect; inconclusive means small, poorly fitted or top-dose-only effect, or another doubt; inactive means no such curve, though single readings can be large; an effect the other way counts as inactive or inconclusive. On the % scale 0 is the no-effect control and ±100 the full control effect.

SMILES	TDP1 cell CPT	Giardia kill	IL-1B inflam inh	TDP1 block	TDP1 cell noCPT	ELG1 repair inh
COc1ccc(NC(C)=O)cc1NC(=O)c1cccc(C(F)(F)F)c1	3%	4	82	5%	6%	11%
O=C(NCc1ccc2c(c1)OCO2)c1ccc2c(c1)N(Cc1c(F)cccc1Cl)C(=O)CS2	?	-15	4	3%	23µM*	?
CCOc1ccc(S(=O)(=O)N(CC)CC)cc1N	1%	-28	-1	5%	-25%	14%
CCOC(=O)N1CCN(C2=C(NS(=O)(=O)c3ccccc3)C(=O)c3ccccc3C2=O)CC1	13µM*	0	6	13%	?	-14%
O=C(CN1CCC(C(=O)c2ccc(F)cc2)CC1)Nc1ccccc1Cl	-26%	2	-9	3%	12µM*	-24%
COc1ccc(S(=O)(=O)N2CCN(CC(=O)Nc3cccc(F)c3)CC2)cc1	-7%	?	0	6%	-3%	-9%
CCCCCCn1nc(C(=O)OCC(=O)c2c(N)n(C)c(=O)n(C)c2=O)c2ccccc2c1=O	21µM*	-7	?	6%	18µM*	?
COc1ccc(Nc2cc(C(=O)NCCc3ccccc3)c3ccccc3n2)cc1OC	-4%	.	.	2%	-1%	.
O=S(=O)(c1ccccc1)c1cnc(-c2ccccc2)nc1N1CCCC1	-27%	-8	-10	.	18µM*	-17%
CC1(C)OC(=O)C2=C(C[C@@H](CCc3ccccc3)O[C@@H]2c2ccc(F)cc2)O1	?	.	23	.	16µM*	.
Cc1ccc(N2CCN(S(=O)(=O)N3CCCCC3)CC2)cc1Cl	?	11	0	1%	?	-10%
CC(=O)Oc1ccc(CN2C(=O)C(CCc3ccccc3)ON=C2c2cnccn2)cc1 (stereo not given)	?	.	-7	.	?	.
CCCCOC(=O)C1=C(C)NC(=O)NC1c1cccc([N+](=O)[O-])c1 (stereo not given)	?	-14	-15	6%	-21%	6.5µM*
CCCCC(=O)Nc1cc(OC)c(NC(=S)Nc2ccc(OC)cc2)cc1OC	-4%	20	-1	.	?	.
CO/N=C(\C(=O)N[C@@H]1C(=O)N2C(C(=O)[O-])=C(C[n+]3ccc(N)n3CCO)CS[C@H]12)c1csc(N)n1	3%	.	.	.	-7%	.
CCCCCn1c(CCNC(=O)c2cccs2)nc2ccccc21	?	5	-77*	9%	?	?
CCOc1ccc(S(=O)(=O)N2CCN(c3ccccc3)CC2)cc1C(N)=O	3%	.	.	3%	-4%	.
Cc1ccc(C)c(N(C(=O)c2ccco2)C(C(=O)NC2CCCC2)c2ccco2)c1 (stereo not given)	1%	-21	-2	-15%[0.0935 µM]	-14%	-2%
CCCCCCCCCCOC(=O)Cn1c(COc2ccc(OC)cc2)[n+](C)c2ccccc21	2.6µM*	8	-108*!	6%	2.6µM*	?
COc1ccc(-c2noc(-c3ccc(NC4CCCCC4)c([N+](=O)[O-])c3)n2)cc1	0%	.	.	0%	7%	.
CC(=O)c1ccc(-n2cc(-c3ccc(C(C)(C)C)cc3)[n+]3c2SCCC3)cc1	0.21µM*	-9	-25	5%	0.16µM*	7.3µM*
CNc1ncnc2c1ncn2[C@H]1CN(Cc2ccccc2)C[C@@H](CO)O1	?	.	41	.	-10%	.
Cc1cccc(-c2nc(C#N)c(N3CCCCCC3)o2)c1	29µM*	2	-57*	11%	?	?
COc1ccc(N2CCN(C(=O)C3COc4ccccc4O3)CC2)cc1 (stereo not given)	-5%	2	-14	5%	-14%	0%
Cc1noc(C)c1-c1ccc2ncnc(NCc3cccnc3)c2c1	9.2µM*	.	.	.	?	.
Cn1c(SCC(=O)NC2CCCC2)nnc1-c1ccco1	18%	-9	-3	-2%	-2%	18%
COC(CN(C(=O)CCl)C(C(=O)NC1CCCCC1)c1ccc(Cl)cc1)OC (stereo not given)	5.2µM*	15	?	8%	3.3µM*	0%

Source: PubChem BioAssay (National Center for Advancing Translational Sciences (NCATS))
